From ChEMBL document CHEMBL2218924, “A broad activity screen in support of a chemogenomic map for kinase signalling research and drug discovery” (Biochem J, 2013)

target: Mitogen-activated protein kinase 11 (Homo sapiens) (UniProt Q15759); conditions: at 1 µM
Sequence (Q15759 whole entry): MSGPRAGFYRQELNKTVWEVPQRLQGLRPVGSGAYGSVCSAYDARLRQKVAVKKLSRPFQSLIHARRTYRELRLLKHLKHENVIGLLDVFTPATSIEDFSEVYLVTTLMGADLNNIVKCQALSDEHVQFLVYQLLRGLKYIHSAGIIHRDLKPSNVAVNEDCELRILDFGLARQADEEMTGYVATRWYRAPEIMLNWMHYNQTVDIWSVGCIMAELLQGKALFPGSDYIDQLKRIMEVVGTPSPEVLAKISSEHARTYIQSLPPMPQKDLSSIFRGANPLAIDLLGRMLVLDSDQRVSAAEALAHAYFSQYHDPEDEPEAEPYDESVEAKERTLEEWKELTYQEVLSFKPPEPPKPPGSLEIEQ

Row | Compound | residual activity
1 | CCOC(=O)c1c(C)[nH]c(/C=C2\C(=O)Nc3ccccc32)c1C | 98%
2 | NC(=O)c1ccc(-c2nc(-c3ccc4c(c3)OCCO4)c(-c3ccccn3)[nH]2)cc1 | 93%
3 | O=c1c(-c2ccc(F)cc2)c(-c2ccncc2)[nH]n1-c1ccc(Cl)cc1 | 23%
4 | O=C1Nc2ccccc2/C1=C\c1c(Cl)[nH]c2ccccc12 | 99%
5 | O=C(NC(NC(=S)Nc1ccc(F)c([N+](=O)[O-])c1)C(Cl)(Cl)Cl)C(c1ccccc1)c1ccccc1 (configuration not stated) | 98%
6 | O=C(O)/C=C/c1cc(Br)c(Br)c(Br)c1Br | 107%
7 | COc1ccc(-c2cnc3c(-c4ccsc4)cnn3c2)cc1 | 94%
8 | Cn1sc(=O)n(Cc2ccccc2)c1=O | 89%
9 | Fc1ccc(-c2nc3n(c2-c2ccncc2)CCS3)cc1 | 80%
10 | Nc1ncnc2c1cnn2-c1ccccc1 | 97%
11 | CN([C@@H](Cc1ccc(OS(=O)(=O)c2cccc3cnccc23)cc1)C(=O)N1CCN(c2ccccc2)CC1)S(=O)(=O)c1cccc2cnccc12 | 113%
12 | CC(C)(C)c1nc2c3ccc(F)cc3c3c(=O)[nH]ccc3c2[nH]1 | 62%
13 | O=C1Cc2c([nH]c3ccc([N+](=O)[O-])cc23)-c2ccccc2N1 | 100%
14 | O=C(c1ccccc1)c1ccc(N2CCOCC2)cc1O | 96%
15 | O=C1Cc2c([nH]c3ccc(Br)cc23)-c2ccccc2N1 | 98%
16 | CC(C)[C@H](CO)Nc1nc(Nc2cc(N)cc(Cl)c2)c2ncn(C(C)C)c2n1 | 119%

target: Mitogen-activated protein kinase 11 (Homo sapiens) (UniProt Q15759); conditions: at 10 µM

Row | Compound | residual activity
17 | CCOC(=O)c1c(C)[nH]c(/C=C2\C(=O)Nc3ccccc32)c1C | 77%
18 | NC(=O)c1ccc(-c2nc(-c3ccc4c(c3)OCCO4)c(-c3ccccn3)[nH]2)cc1 | 88%
19 | O=c1c(-c2ccc(F)cc2)c(-c2ccncc2)[nH]n1-c1ccc(Cl)cc1 | 5%
20 | O=C(NC(NC(=S)Nc1ccc(F)c([N+](=O)[O-])c1)C(Cl)(Cl)Cl)C(c1ccccc1)c1ccccc1 (configuration not stated) | 97%
21 | O=C(O)/C=C/c1cc(Br)c(Br)c(Br)c1Br | 126%
22 | COc1ccc(-c2cnc3c(-c4ccsc4)cnn3c2)cc1 | 95%
23 | Cn1sc(=O)n(Cc2ccccc2)c1=O | 89%
24 | Fc1ccc(-c2nc3n(c2-c2ccncc2)CCS3)cc1 | 23%
25 | COc1cc2ncnc(Nc3cccc(Cl)c3)c2cc1OC | 45%
26 | Nc1ncnc2c1cnn2-c1ccccc1 | 85%
27 | CC(C)(C)c1nc2c3ccc(F)cc3c3c(=O)[nH]ccc3c2[nH]1 | 69%
28 | O=C1Cc2c([nH]c3ccc([N+](=O)[O-])cc23)-c2ccccc2N1 | 103%
29 | O=C(c1ccccc1)c1ccc(N2CCOCC2)cc1O | 91%
30 | O=C1Cc2c([nH]c3ccc(Br)cc23)-c2ccccc2N1 | 89%
31 | CC(C)[C@H](CO)Nc1nc(Nc2cc(N)cc(Cl)c2)c2ncn(C(C)C)c2n1 | 99%
32 | NCCNc1ncc(C(N)=O)c(Nc2cccc(C(F)(F)F)c2)n1 | 104%
